# Assay outcomes deposited in PubChem by The Scripps Research Institute Molecular Screening Center.
# Shown are actives, neighbours in structure and some others; about 3.5% of the full set was active somewhere.
# TEAD-YAP inh = TEAD-YAP interaction inhibition; AID 1259422; inhibition, % at 9.12 µM; actives 1.4% (n = 640,000); HEK-TIYL cells, TEAD-Gal4/YAP UAS-luciferase luminescence; in the data active = inhibition above about 32%;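 note: 0% = median of test compound wells and 100% = reference inhibitor wells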
# GPR151 activ = activates the human receptor GPR151; Q8TDV0; PathHunter beta-arrestin GPR151 cells, luminescence; activation, % at 11.2 µM; actives 1% (n = 650,000); AID 1508602; in the data active = activation above about 4.9%;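 note: 0% = median of compound wells and 100% = cells with positive control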
# FBW7 activator = human FBW7 E3 ligase activation, primary screen; AID 1259310; actives 0.13% (n = 650,000); normalized activity (activation), % at 26.1 µM; AlphaScreen FBW7–phospho-cyclin E peptide binding, activator screen; in the data active = normalized activity above about 1.9%;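 note: purified mutant Fbw7 with reduced substrate affinity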
# MITF inh = blocks human microphthalmia-associated transcription factor; inhibition, % at 2.6 µM; AlphaScreen MITF homodimerization, bead proximity signal; actives 0.91% (n = 650,000); in the data active = inhibition above about 50%;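 note: 0% = vehicle wells with protein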
# Target sequence (O75030 whole entry, looked up): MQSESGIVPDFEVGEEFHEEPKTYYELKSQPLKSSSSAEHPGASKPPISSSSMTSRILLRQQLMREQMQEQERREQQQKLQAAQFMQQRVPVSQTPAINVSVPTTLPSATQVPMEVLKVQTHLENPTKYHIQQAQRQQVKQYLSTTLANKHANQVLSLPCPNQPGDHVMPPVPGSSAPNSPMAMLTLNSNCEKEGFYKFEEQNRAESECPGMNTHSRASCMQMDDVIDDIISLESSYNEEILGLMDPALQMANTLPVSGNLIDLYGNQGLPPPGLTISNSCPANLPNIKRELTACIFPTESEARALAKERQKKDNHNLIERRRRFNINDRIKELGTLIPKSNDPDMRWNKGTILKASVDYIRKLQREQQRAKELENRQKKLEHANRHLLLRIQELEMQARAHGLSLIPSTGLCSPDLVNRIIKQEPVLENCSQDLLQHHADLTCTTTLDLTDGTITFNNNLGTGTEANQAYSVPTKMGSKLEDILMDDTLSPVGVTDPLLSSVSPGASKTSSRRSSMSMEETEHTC
# The depositor's hits bear a star.
SMILES,TEAD-YAP inh,GPR151 activ,FBW7 activator,MITF inh
CCCCC1(CC(=O)Nc2ccc(F)cc2)C(=O)N(c2ccccc2)N(c2ccccc2)C1=O,3,-1,1.9*,-10
Cc1cccc(N2CCN(C(=O)c3ccc4c(c3)NC(=O)CS4)CC2C)c1 (stereo not given),60*,0,1,16
COc1cc2cc(C)c(SCC(=O)NCc3cccs3)nc2cc1OC,-7,2,0,-1
COc1cccc(NC(=O)c2ccc(-c3cccc(OC)c3)nc2N2CCOCC2)c1,-13,1,0,15
COc1ccc(N2C(=O)c3ccccc3NC2c2ccc(-c3ccc([N+](=O)[O-])cc3)o2)cc1 (stereo not given),41*,0,0,-4
Cc1cc(C)c2sc(NC(=O)c3ccccc3C)nc2n1,61*,-1,0,-17
CC1=CC2=NC(=O)/C(=C\c3cc(C)n(-c4cc(C)ccc4C)c3C)C(=N)N2O1,61*,0,1,8
O=C(N/N=C/c1ccccc1O)c1ccc(F)cc1,-34,0,0,27
NC(=O)c1ccc(NC(=O)COC(=O)Cc2c(F)cccc2Cl)cc1,11,1,0,15
COc1ccc(Nc2nnc(SCC(=O)Nc3cccc(C#N)c3)s2)cc1,-7,1,0,-9
COC(=O)C1=C(C)NC2=C(C(=O)CC(c3ccccc3)C2)C1c1ccc(O)c([N+](=O)[O-])c1 (stereo not given),9,0,0,18
Cn1nnnc1Sc1ccc(S(=O)(=O)N2CCCCC2)cc1[N+](=O)[O-],4,2,0,10
Cc1cccnc1NC(c1ccc([N+](=O)[O-])cc1)c1ccc2cccnc2c1O (stereo not given),70*,-1,-2,48
CC(Oc1ccc(Cl)cc1Cl)C(=O)NNC(=O)c1ccccc1[N+](=O)[O-] (stereo not given),-1,2,0,-3
Cn1c(CNc2ccc(O)cc2)nc2ccccc21,-16,-1,0,12
Cc1cc(C)cc(Oc2nc3c(C)cccn3c(=O)c2/C=C(\C#N)C(=O)N2CCOCC2)c1,37*,4,0,8
CCCS(=O)(=O)N1CCN(CC2CC=CCC2)CC1 (stereo not given),10,0,0,32
CC(C)N(CCNc1nc(Nc2nccc3ccccc23)nc2c1ncn2C(C)C)C(C)C,50*,-1,0,20
Cc1ccc(NC(=O)COC(=O)CC2Oc3ccccc3NC2=O)cc1C (stereo not given),1,-1,0,3
COc1ccc2c(c1)CC(c1nc3cc(-c4ccnc5[nH]ccc45)c(F)cc3[nH]1)CO2 (stereo not given),50*,1,0,-7
O=C(Cn1ccc(C(F)(F)F)n1)N/N=C/c1ccc(O)c(O)c1O,0,0,-1,65*
Nc1ccc2cc3ccc(N)cc3nc2c1,4,0,0,75*
O=C(Nc1cccnc1)Nc1cccc(F)c1,-7,-1,0,8
O=c1c(-c2ccc3c(c2)OCCO3)coc2cc(O)ccc12,55*,-1,1,-5
Cc1c(C(=O)OCCOc2ccccc2)[nH]c2c1C(=O)CCC2,43*,0,0,-6
SMILES,TEAD-YAP inh,GPR151 activ,FBW7 activator,MITF inh
O=S(=O)(c1ccc(Cl)cc1)N(C1CC1)C1CCN(Cc2ccccc2)CC1,-9,2,0,-14
NC(=O)N/N=C/c1cccc(C(=O)O)c1O,3,1,0,-6
COc1cc(Nc2nc(Nc3cnccn3)nc3nc[nH]c23)cc(OC)c1OC,34*,2,4.5*,1
CCOc1cc(CN2CCN(Cc3cccc(OC)c3OC)CC2)ccc1OC,-7,1,0,11
CC1CCCC(NC(=O)C2N(CCN3CCCCC3C)C(=O)C3C(C(=O)Nc4ccc(F)c(Cl)c4)C4C=CC32O4)C1C (stereo not given),5,-1,0,7
O=C(Nc1ccc(N2CCOCC2)cc1)c1ccco1,62*,-5,0,9
Nc1ccc(-c2nc3ccccc3s2)cc1N,29,-7,0,-8
COc1ccc(C(=O)/C=C/c2ccc(-c3cccc(C(F)(F)F)c3)o2)cc1,10,-1,0,5
C=CCNc1nc2c(c(=O)n(C)c(=O)n2C)n1Cc1ccccc1,34*,2,0,14
COc1ccc(C(c2nnnn2CC2CCCO2)N2CCN(C)CC2)cc1OC (stereo not given),1,0,0,-2
C=CCNCCCOc1ccc(C(C)(C)C)cc1C,-7,-1,0,32
CCOC(=O)c1c(NC(=O)/C=C/c2ccco2)sc2c1CC(C)(C)OC2,2,2,0,-5
COc1ccc(OC)c(NC(=O)c2ccc(Cl)cc2Cl)c1,-8,0,0,9
COCCN=c1scc(-c2cccc3ccccc23)n1/N=C/c1ccc[nH]1,43*,2,0,10
CC1(C)CC(=O)C2=C(C1)N(c1cc(Cl)cc(Cl)c1)C(=O)CC2c1cccnc1 (stereo not given),4,0,0,2
COc1ccc(S(=O)(=O)N2CCN(c3ccccc3F)CC2)cc1,-11,0,0,22
O=C(CCl)NCCSc1ccc(Cl)cc1,57*,1,0,-2
CC(C)CC(NC(=O)Oc1ccccc1)C(=O)Nc1nc(-c2ccccc2)cs1 (stereo not given),6,0,0,1
COC(=O)c1cc(CNC(=O)C(C)(C)C)cc(NC(=O)Cn2cccn2)c1,-9,1,0,3
Cc1nnn(-c2nonc2N)c1C(=O)N/N=C/c1ccc([N+](=O)[O-])o1,8,0,0,-9
CC(C)[C@H](NS(=O)(=O)c1ccccc1)C(=O)Nc1ccc(F)c(F)c1,2,0,0,-6
O=C(COc1ccccc1)N1CCN(c2ccc(Nc3ccncc3)nn2)CC1,-5,2,2.0*,2
Cc1cc(N2CCCCC2)nc(NCc2ccccc2)n1,48*,2,0,-11
CCCNc1cc(C)nc(Nc2ccc(-n3ccnc3)cc2)n1,35*,1,0,6
Cc1cc(N/N=C/c2ccc(O)cc2O)nc(-c2ccccc2O)n1,43*,-1,0,3
SMILES,TEAD-YAP inh,GPR151 activ,FBW7 activator,MITF inh
N#Cc1cc2c(cc1NC(=O)c1cc([N+](=O)[O-])ccc1N1CCOCC1)OCO2,36*,-2,0,15
Cc1ccnc(NC(c2ccc(Cl)cc2)c2ccc3cccnc3c2O)c1 (stereo not given),84*,1,-1,13
COc1ccc(CN2CCCC(C(=O)N3CCCC3)C2)cc1 (stereo not given),-1,-2,0,45
CC(=O)N(C1=C(N(C)C)C(=O)c2ccccc2C1=O)c1ccc(Cl)cc1,73*,-3,0,6
COc1cc(C(=O)N2N=C(c3ccccc3)CC2c2ccccc2)cc(OC)c1OC (stereo not given),53*,0,0,-1
COc1ccc(NC(=O)c2cc(C(C)C)n(-c3nc4ccccc4s3)n2)cc1OC,56*,0,0,-7
Cc1c(NC(=O)CSc2ccccc2)c(=O)n(-c2ccccc2)n1C,8,2,0,-29
O=C(/C=C/c1ccccc1)NNC(=O)C(=O)NCc1ccccc1,-3,2,0,-4
